Measurements reported in PubChem BioAssay (NCATS).
Inconclusive results are not listed. Calls of active or inactive are those of the source. Calls come from the whole dose curve; as a rule, active = well fitted cell-killing curve with a large enough effect; inconclusive = small, poorly fitted or top-dose-only effect, or effect the other way; inactive = no such curve, though single readings can be large or run the other way.

Assay: Quantitative High-Throughput drug screen in 47 multiple myeloma cell lines against the NCATS MIPE library collection: OCIMY5_PLB cell viability assay (AID 1918988); note: nearly all actives have a fitted effect of over 65% in size
Details: OCI-MY5 myeloma viability, ATP luminescence, 48 h; series mostly up to 45.8 µM
Procedure, shortened: (§1)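 Cells were exposed to library compounds for 48 hours, after which ATP was measured by CellTiter-Glo. Signal was taken as median relative luminescence units.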
Potency is the fitted concentration of half-maximal effect.

Row | SMILES | Potency
1 | O=C1C=CC[C@@H]2[C@H]3CCCN4CCC[C@@H](CN12)[C@@H]34 | 2.96 µM (active)
2 | COc1ccc2c(c1)CN(C)CC2c1ccc(Cl)c(Cl)c1 (stereo unspecified) | 11.8 µM (active)
3 | CC(C)N[C@@H]1CCn2c(=O)[nH]c3cccc(c32)[C@@H]1O | 0.118 µM (active)
4 | N=c1c2c(-c3ccccc3)c(-c3ccccc3)n(Cc3ccccc3)c2ncn1C1CCC(O)CC1 (stereo unspecified) | 11.8 µM (active)
5 | CSCC[C@@H](NC(=O)[C@@H](Cc1ccccc1)NC(=O)CNC(=O)CNC(=O)[C@@H](N)Cc1ccc(O)cc1)C(=O)O | inactive
6 | C[C@]12CC[C@H]3[C@@H](CCC4=CC(=O)CC[C@@]43C)[C@H]1CC[C@H]2OC(=O)CCC1CCCC1 | 20.9 µM (active)
7 | Cc1ccccc1-n1c(Cn2ncc3c(N)ncnc32)nc2cccc(C)c2c1=O | 4.18 µM (active)
8 | CCOC(=O)c1cncn1[C@H](C)c1ccccc1 | inactive
9 | CC[C@H]1C=CC=CC[C@@H](C)[C@H](O)[C@@](C)(O)C(=O)[C@@H](C)[C@H](O)[C@@H](C)C(=O)[C@@H](C)[C@H](O)[C@@H](C)C=CC(=O)O[C@@H]2[C@@H](C)[C@H](CC1)O[C@]1(CC[C@H](C)[C@H](C[C@@H](C)O)O1)[C@H]2C | 0.0017 µM (active)
10 | CCNC(=O)CC1N=C(c2ccc(Cl)cc2)c2cc(OC)ccc2-n2c(C)nnc21 (stereo unspecified) | 6.62 µM (active)
11 | N#C[C@H](O[C@@H]1O[C@H](CO[C@@H]2O[C@H](CO)[C@H](O)[C@H](O)[C@H]2O)[C@H](O)[C@H](O)[C@H]1O)c1ccccc1 | 20.9 µM (active)
12 | CC1=NN=C(c2ccc(N)cc2)c2cc3c(cc2C1)OCO3 | 18.7 µM (active)
13 | Cc1c(C(=O)c2cccc3ccccc23)c2cccc3c2n1[C@H](CN1CCOCC1)CO3 | 23.5 µM (active)
14 | CCN1C[C@]2(OC(=O)c3ccccc3NC(C)=O)CC[C@H](OC)[C@@]34[C@H]5CC6[C@@H](OC)C[C@](O)(C(C[C@@H]23)[C@@H]14)[C@@]5(O)[C@@H]6OC | inactive
15 | O=[N+]([O-])c1ncc[nH]1 | 29.6 µM (active)
16 | CN[C@@H]1Cc2cccc3[nH]c(=O)n(c23)C1 | 20.9 µM (active)
17 | CCCN1CCO[C@@H]2c3cc(O)ccc3OC[C@@H]21 | 18.7 µM (active)
18 | CC(O)=C(C#N)C(=O)Nc1cc(Br)ccc1Br | 1.66 µM (active)
19 | C[C@]12Cc3cn[nH]c3C[C@@H]1CC[C@@H]1[C@H]2CC[C@@]2(C)[C@H]1CC[C@]2(C)O | 13.2 µM (active)
20 | CC(N[C@H]1C[C@H]1c1ccccc1)c1ccc2c(c1)OCCO2 (stereo partly specified) | 2.96 µM (active)
21 | COC[C@H]1OC(=O)c2coc3c2[C@@]1(C)C1=C(C3=O)[C@@H]2CC[C@H](O)[C@@]2(C)C[C@@H]1OC(C)=O | 10.5 µM (active)
22 | COc1ccc(C(=O)c2c(C)n(CCN3CCOCC3)c3cc(I)ccc23)cc1 | 9.35 µM (active)
23 | C[C@]12CCC(=O)C(O)=C1CC[C@@H]1[C@H]3CCC(=O)[C@@]3(C)CC[C@@H]12 | 18.7 µM (active)
24 | O=C(Nc1ccncc1)C(=O)c1cn(Cc2ccc(Cl)cc2)c2ccccc12 | 0.0372 µM (active)

Assay: Quantitative High-Throughput drug screen in 47 multiple myeloma cell lines against the NCATS MIPE library collection: OPM1_PLB cell viability assay (AID 1918989); note: nearly all actives have a fitted effect of over 40% in size
Details: CellTiter-Glo, 48 h; series mostly up to 45.8 µM
Procedure, shortened: as §1

Row | SMILES | Potency
25 | COc1ccc2c(c1)CN(C)CC2c1ccc(Cl)c(Cl)c1 (stereo unspecified) | 18.7 µM (active)
26 | Cc1nc(-c2ccc(-c3ccc(C(=O)N4CCc5cc6c(cc54)C4(CCN(C)CC4)CO6)cc3)c(C)c2)no1 | inactive
27 | N=c1c2c(-c3ccccc3)c(-c3ccccc3)n(Cc3ccccc3)c2ncn1C1CCC(O)CC1 (stereo unspecified) | 3.32 µM (active)
28 | CSCC[C@@H](NC(=O)[C@@H](Cc1ccccc1)NC(=O)CNC(=O)CNC(=O)[C@@H](N)Cc1ccc(O)cc1)C(=O)O | inactive
29 | Cc1ccccc1-n1c(Cn2ncc3c(N)ncnc32)nc2cccc(C)c2c1=O | 0.148 µM (active)
30 | O=C(N[C@H]1CN2CCC1CC2)c1ccc(Cl)cc1 | inactive
31 | N#C[C@H](O[C@@H]1O[C@H](CO[C@@H]2O[C@H](CO)[C@H](O)[C@H](O)[C@H]2O)[C@H](O)[C@H](O)[C@H]1O)c1ccccc1 | 26.4 µM (active)
32 | CC1=NN=C(c2ccc(N)cc2)c2cc3c(cc2C1)OCO3 | inactive
33 | O=C1CCC[C@@H]2[C@H]3CCCN4CCC[C@@H](CN12)[C@@H]34 | inactive
34 | CN[C@@H]1Cc2cccc3[nH]c(=O)n(c23)C1 | inactive
35 | CCCN1CCO[C@@H]2c3cc(O)ccc3OC[C@@H]21 | inactive
36 | CC(N[C@H]1C[C@H]1c1ccccc1)c1ccc2c(c1)OCCO2 (stereo partly specified) | inactive
37 | COC[C@H]1OC(=O)c2coc3c2[C@@]1(C)C1=C(C3=O)[C@@H]2CC[C@H](O)[C@@]2(C)C[C@@H]1OC(C)=O | 0.332 µM (active)
38 | CN(C)NC(=O)CCC(=O)O | inactive
39 | COc1ccc(C(=O)c2c(C)n(CCN3CCOCC3)c3cc(I)ccc23)cc1 | 18.7 µM (active)
40 | O=C(NCC1CCOCC1)c1cnc(Nc2ccc(Cl)cc2Cl)nc1C(F)(F)F | inactive
41 | CC(=O)Nc1ccc(OC[C@](C)(O)C(=O)Nc2ccc([N+](=O)[O-])c(C(F)(F)F)c2)cc1 | inactive
